This passage reports Potency results from PubChem BioAssay (NCATS).

Inconclusive results are not listed. Calls of active or inactive are those of the source. Calls follow the shape of the dose curve; as a rule, active = well fitted curve in the direction sought with a large enough effect; inconclusive = small, poorly fitted or top-dose-only effect, or another doubt; inactive = no such curve, though single readings can be large; an effect the other way counts as inactive or inconclusive.

A short description of experiment [1]: qHTS of pediatric cancer cell lines to identify multiple opportunities for drug repurposing: Primary screen for SK-N-MC cells (AID 1347093). Also: potency is read from the fitted curve at half-maximal effect. Summed up:
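Metabolically active cells were quantified by ATP-dependent luminescence (CellTiter-Glo, 15 min at room temperature) following 48 h treatment. Cells had been plated at 500-1,000 per well and settled for 5 h beforehand.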
(In general: Quantitative high-throughput screening tests each substance at several concentrations.)

The nature of experiment [2]: qHTS of pediatric cancer cell lines to identify multiple opportunities for drug repurposing: Primary screen for NB-EBc1 cells (AID 1347095). The method, boiled down: (§1)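 Primary screen of approved and investigational compounds on cells in growth media at 37 degrees C, 5% CO2. MIPE set at 11-point and NPC set at 8-point dilutions; viability scored by ATP-based luminescence at 48 hours.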

Experiment [3] is described as follows: qHTS of pediatric cancer cell lines to identify multiple opportunities for drug repurposing: Primary screen for U-2 OS cells (AID 1347096). Also: nearly all actives have a fitted effect of over 50% in size. Also: potency is read from the fitted curve at half-maximal effect. The method, boiled down: (§2)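 Viability after 48 h compound treatment at 37C, 500-1,000 cells/well, read as ATP luminescence with CellTiter-Glo. Primary screens used 11-point (MIPE, 0.78 nM-46 µM) or 8-point (NPC, 0.59 nM-46 µM) final concentrations; follow-up screens used 11-point dilutions.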

Experiment [4] is described as follows: qHTS of pediatric cancer cell lines to identify multiple opportunities for drug repurposing: Primary screen for Saos-2 cells (AID 1347097). Also: nearly all actives have a fitted effect of over 40% in size. The method, boiled down: as §1
A short description of experiment [5]: qHTS of pediatric cancer cell lines to identify multiple opportunities for drug repurposing: Primary screen for SK-N-SH cells (AID 1347098). Also: nearly all actives have a fitted effect of over 65% in size. Also: potency is read from the fitted curve at half-maximal effect. Summed up: (§3)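 Cells (500-1,000/well) rested 5 h, then received compounds for 48 h; metabolically active cells were measured by CellTiter-Glo luminescence. Final concentrations spanned up to 46 µM (MIPE, 11-point) or 0.59 nM-46 µM (NPC, 8-point) in primary screens, 11-point in follow-ups.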

The nature of experiment [6]: qHTS of pediatric cancer cell lines to identify multiple opportunities for drug repurposing: Primary screen for NB1643 cells (AID 1347099). Also: nearly all actives have a fitted effect of over 50% in size. Summed up: as §1
A short description of experiment [7]: qHTS of pediatric cancer cell lines to identify multiple opportunities for drug repurposing: Primary screen for LAN-5 cells (AID 1347100). The method, boiled down:
as §2

Experiment [8] in a line: qHTS of pediatric cancer cell lines to identify multiple opportunities for drug repurposing: Primary screen for BT-12 cells (AID 1347101). Also: nearly all actives have a fitted effect of over 25% in size. Also: potency is read from the fitted curve at half-maximal effect. The method, boiled down:
as §3

Experiment [9] in a line: qHTS of pediatric cancer cell lines to identify multiple opportunities for drug repurposing: Primary screen for Rh18 cells (AID 1347102). Also: nearly all actives have a fitted effect of over 65% in size. Also: potency is read from the fitted curve at half-maximal effect. Summed up:
as §2

Experiment [10] is described as follows: qHTS of pediatric cancer cell lines to identify multiple opportunities for drug repurposing: Primary screen for BT-37 cells (AID 1347094). Also: series mostly up to about 57 µM. The method, boiled down:
as §1

Consider `COP(=S)(OC)Oc1ccc(S(=O)(=O)N(C)C)cc1`, for which the Potency result in experiment [1], in experiment [2], in experiment [3], in experiment [4], in experiment [5] and in [6] was “inactive” each time. Besides, the Potency entry in experiment [7], in experiment [8] and in [9] was “inactive” in each case.
With `CCC1(c2ccccc2)C(=O)N(COC)C(=O)N(COC)C1=O`, the Potency result in experiment [10], in experiment [2], in experiment [3], in [4], in experiment [5] and in experiment [6] was “inactive” in each case. Further, the Potency entry in experiment [7] and in experiment [8] was “inactive” each time.
Take `C[C@H]1[C@@H]2Cc3ccc(O)cc3[C@@]1(C)CCN2C`: the Potency result in [10], in [2], in experiment [3], in experiment [4], in [5] and in experiment [6] was “inactive” in each case. In addition, the Potency entry in experiment [7], in [8] and in experiment [9] was “inactive” throughout.
Take `CC[N+]1(CC)CCC(OC(=O)C(O)(c2ccccc2)c2ccccc2)C1` (configuration not stated): the Potency result in experiment [10], in [2], in experiment [3], in experiment [4], in [5] and in [6] was “inactive” each time. Further, the Potency entry in experiment [7], in [8] and in experiment [9] was “inactive” each time.
`CN1CCC(O)(c2ccc(F)cc2)C(C(=O)c2ccc(F)cc2)C1` (configuration not stated): the Potency entry in [1], in experiment [2], in experiment [3], in experiment [4], in experiment [7] and in experiment [8] was “inactive” in each case.
Take `COc1cccc2c1C(=O)c1c(O)c3c(c(O)c1C2=O)C[C@@](O)(C(=O)CO)CC3OC1CC(N2CCOC(OC)C2)C(O)C(C)O1` (some centres not stated): the Potency is 8.4 nM (active) in [1]; 266 nM (active) in experiment [3]; 21.7 nM (active) in experiment [5]; 69.2 nM (active) in experiment [8]; 59.6 nM (active) in [9].
For `C[C@@H](N)[C@@H](O)c1ccccc1`, the Potency result in experiment [1], in experiment [2], in experiment [3], in [4], in experiment [5] and in [6] was “inactive” throughout. Also, the Potency entry in experiment [7], in experiment [8] and in experiment [9] was “inactive” throughout.
Turning to `CN1C(=O)CCS(=O)(=O)C1c1ccc(Cl)cc1` (configuration not stated), the Potency result in experiment [10], in [2], in experiment [3], in experiment [4], in experiment [5] and in experiment [6] was “inactive” throughout. Besides, the Potency entry in experiment [7], in experiment [8] and in experiment [9] was “inactive” throughout.
Consider `NC(=O)CS(=O)C(c1ccccc1)c1ccccc1` (configuration not stated), for which the Potency entry in experiment [10], in experiment [2], in experiment [3], in experiment [4], in experiment [5] and in experiment [7] was “inactive” in each case. Also, the Potency result in experiment [8] and in [9] was “inactive” throughout.
Take `COP(=S)(OC)Oc1ccc(SC)c(C)c1`: the Potency entry in [10], in experiment [2], in experiment [3], in [4], in experiment [5] and in [6] was “inactive” each time. In addition, the Potency result in experiment [7], in experiment [8] and in experiment [9] was “inactive” in each case.
Regarding `COc1cc(OC)c(OC)cc1C=O`, the Potency entry in experiment [10], in experiment [2], in experiment [3], in experiment [4], in [5] and in [6] was “inactive” throughout. In addition, the Potency result in experiment [7] and in [8] was “inactive” in each case.
For `COc1c2c(cc3c1OCO3)CCN(C)C2`, the Potency result in experiment [1], in experiment [2], in experiment [3], in experiment [5], in experiment [6] and in experiment [7] was “inactive” in each case. For the same compound, in [8], the Potency entry was “inactive”.
For the compound `O=c1[nH]oc2c1CCNC2`, the Potency entry in experiment [10], in [2], in experiment [3], in [4], in experiment [5] and in experiment [6] was “inactive” in each case. The Potency entry in experiment [7], in experiment [8] and in experiment [9] was “inactive” in each case.
`C[N+]1(CCF)[C@@H]2CC[C@H]1CC(OC(=O)C(O)(c1ccccc1)c1ccccc1)C2` (some centres not stated): the Potency entry in experiment [1], in [2], in experiment [3], in experiment [4], in experiment [5] and in experiment [7] was “inactive” throughout. In addition, the Potency result in [8] was “inactive”.
As to `Nc1ccc([As](=O)(O)O)cc1`, the Potency result in experiment [1], in experiment [2], in [3], in [4], in experiment [5] and in experiment [6] was “inactive” throughout. Further, the Potency entry in experiment [7], in experiment [8] and in [9] was “inactive” throughout.
With `CC(=O)C1CCOC1=O` (configuration not stated), the Potency entry in [1], in experiment [2], in [3], in experiment [4], in experiment [5] and in experiment [7] was “inactive” each time. Besides, the Potency result in experiment [8] and in experiment [9] was “inactive” in each case.
Take `COc1cc(CC(C)N)cc(OC)c1OC` (configuration not stated): the Potency entry in experiment [1], in experiment [2], in [3], in experiment [4], in [5] and in experiment [6] was “inactive” each time. For the same compound, the Potency entry in [7], in experiment [8] and in experiment [9] was “inactive” throughout.
Regarding `CN1C(=O)COc2c(C(=O)NC3CN4CCC3CC4)cc(Cl)cc21` (configuration not stated), the Potency result in [1], in [2], in [3], in experiment [4], in experiment [5] and in experiment [6] was “inactive” throughout. For the same compound, the Potency result in experiment [7], in experiment [8] and in [9] was “inactive” throughout.
On to `CC(C(=O)c1ccccc1)N(C)C` (configuration not stated), for which the Potency entry in experiment [10], in experiment [2], in [3], in experiment [4], in [5] and in experiment [6] was “inactive” in each case. Also, the Potency entry in experiment [7] and in experiment [8] was “inactive” in each case.
Take `Oc1ccc(Cl)cc1`: the Potency result in experiment [10], in [2], in experiment [3], in experiment [4], in experiment [5] and in [6] was “inactive” throughout. The Potency result in experiment [7] and in experiment [8] was “inactive” throughout.
In the case of `Nc1ccccc1C(=O)O`, the Potency result in [10], in experiment [2], in [3], in experiment [4], in experiment [5] and in experiment [6] was “inactive” each time. In addition, the Potency entry in experiment [7], in experiment [8] and in [9] was “inactive” throughout.
For `O=C(O)c1ccc(=O)[nH]c1`, the Potency result in [10], in experiment [2], in experiment [3], in experiment [4], in experiment [5] and in experiment [6] was “inactive” throughout. Further, the Potency entry in experiment [7], in [8] and in [9] was “inactive” throughout.
Consider `COP(=S)(OC)Oc1cc(Cl)c(Cl)cc1Cl`, for which the Potency result in experiment [10], in experiment [2], in experiment [3], in experiment [4], in [5] and in experiment [6] was “inactive” each time. Moreover, the Potency result in experiment [7] and in experiment [8] was “inactive” throughout.
With `ClCCN1CCCC1`, the Potency entry in [10], in experiment [2], in [3], in experiment [4], in experiment [5] and in [6] was “inactive” throughout. For the same compound, the Potency result in experiment [7], in experiment [8] and in [9] was “inactive” in each case.
For `CCN(CCO)CCn1c(Cc2ccccc2)nc2c1c(=O)n(C)c(=O)n2C`, the Potency result in experiment [10], in [2], in experiment [3], in experiment [4], in experiment [5] and in experiment [6] was “inactive” in each case. The Potency result in experiment [7], in [8] and in experiment [9] was “inactive” throughout.
